A selection: hits, their analogues and other compounds. The true share with any hit is near 1.6%.
KCNQ2 enhance – potentiators of rat KCNQ2 potassium channel; AID 2239, 2010; B-score at 10 µM; CHO-K1 KCNQ2, FluxOR thallium flux fluorescence; active compounds read high; 0.54% of 310,000 active;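 active = fluorescence ratio B-score at least 3 SD of library B-scores, with initial fluorescence B-score within 3 of them, cut at about 5.3 in these data; same plate scores as AID 2156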;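 note: B-score of peak minus minimum over baseline fluorescence ratio after K+ and Tl+ stimulus; positive B-score means potentiation of KCNQ2 with more thallium influx and brighter signal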
Target sequence (O88943 whole entry, looked up): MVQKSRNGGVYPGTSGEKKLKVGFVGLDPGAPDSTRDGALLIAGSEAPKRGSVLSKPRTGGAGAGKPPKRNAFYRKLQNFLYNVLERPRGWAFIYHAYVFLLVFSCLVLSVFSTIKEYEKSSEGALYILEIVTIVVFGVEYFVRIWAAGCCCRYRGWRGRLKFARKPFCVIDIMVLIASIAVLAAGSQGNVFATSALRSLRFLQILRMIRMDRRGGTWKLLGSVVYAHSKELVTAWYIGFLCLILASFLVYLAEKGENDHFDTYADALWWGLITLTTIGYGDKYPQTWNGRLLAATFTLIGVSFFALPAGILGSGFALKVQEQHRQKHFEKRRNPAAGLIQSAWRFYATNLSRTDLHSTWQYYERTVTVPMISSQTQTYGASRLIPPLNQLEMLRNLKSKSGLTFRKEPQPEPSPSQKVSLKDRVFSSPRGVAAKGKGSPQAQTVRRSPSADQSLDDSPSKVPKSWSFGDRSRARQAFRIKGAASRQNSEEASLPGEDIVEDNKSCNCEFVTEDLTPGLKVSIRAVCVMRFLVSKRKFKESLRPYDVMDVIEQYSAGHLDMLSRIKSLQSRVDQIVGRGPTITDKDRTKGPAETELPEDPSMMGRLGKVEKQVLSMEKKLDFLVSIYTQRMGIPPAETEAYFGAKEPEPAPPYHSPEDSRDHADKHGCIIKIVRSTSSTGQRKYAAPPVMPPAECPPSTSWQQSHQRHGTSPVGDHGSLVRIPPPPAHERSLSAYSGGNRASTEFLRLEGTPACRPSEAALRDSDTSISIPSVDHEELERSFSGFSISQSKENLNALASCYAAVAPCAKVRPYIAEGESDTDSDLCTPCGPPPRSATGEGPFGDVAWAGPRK
KCNQ2 inh – rat KCNQ2 potassium channel inhibitors, primary screen, cell-based, CHO-K1, FluxOR thallium flux, B-score; B-score at 10 µM; Potassium voltage-gated channel subfamily KQT member 2 (Rattus norvegicus), O88943; 20 min; active compounds read low; 1.1% of 310,000 active; AID 2156, 2009;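 active = fluorescence ratio B-score at most minus 3 library SDs, with starting brightness B-score within 2 library SDs, cut at about -5.5 in these data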
* marks the source's active call; other numbers are inactive results; i = inactive; · = no result shown.

SMILES	KCNQ2 enhance	KCNQ2 inh
COc1cc(/C=C(/C(=O)c2cccs2)c2nc3ccccc3[nH]2)cc(OC)c1O	-6.1	-6.1*
COc1ccc2oc(C(=O)OCC(=O)NC(=O)c3ccccc3)c(C)c2c1	·	i
Cn1c(C(O)C(O)c2ccccc2)nc2ccccc21 (configuration not stated)	0.77	i
COC(=O)C1(C(C[N+](=O)[O-])c2ccco2)C(=O)NCC1c1ccccc1 (configuration not stated)	·	i
CC12CN3CC(C)(CN(C1)C3c1ccc3c(c1)OCO3)C2=O (configuration not stated)	2.4	i
Cc1cccc(C(=O)Nc2ccc(O)c3c(=O)cc(-c4ccccc4Cl)oc23)c1	·	i
CC(C)CCNC(=S)Nc1ccc([N+](=O)[O-])cc1	14*	i
C=CCNC(=O)c1ccc(NC(=O)CC2SC(N3CCCC3)=NC2=O)cc1 (configuration not stated)	·	i
CC(C)C(=O)Nc1nnc(SCC(=O)N2c3ccccc3CC2C)s1 (configuration not stated)	0.88	i
Cc1cc(C(=S)N2CCOCC2)c(C)n1-c1ccc(F)cc1	·	i
COC(=O)c1cc(S(=O)(=O)NCCCc2ccco2)c[nH]1	1	i
Clc1cccc(-c2nc(NCCCN3CCOCC3)c3ccccc3n2)c1	·	i
COc1cccc(N2CCN(C(=O)CCC(=O)N3CCOc4ccc(C)cc43)CC2)c1	1.5	i
CCCCOc1ccc(-c2n[nH]c(=S)n2Cc2ccccc2)cc1	·	i
NC(N)=N/N=C/c1ccc(OCc2ccccc2Cl)cc1	-6.2	-6.2*
CC(C)CC(NC(=O)C1CCCN1C(=O)CNC(=O)OCc1ccccc1)C(=O)O (configuration not stated)	·	i
O=C(NCc1ccccc1OC(F)(F)F)C1CCC(=O)N(Cc2cccc(F)c2)C1 (configuration not stated)	·	i
COc1ccc(OCCCC(=O)Nc2ccc(N3CCOCC3)cc2)cc1	·	i
Cc1ccc(CNC(=O)c2ccc3c(=O)n(CC4CCCO4)c(=S)[nH]c3c2)cc1 (configuration not stated)	2.2	i
CCn1cc(C(=O)NCc2cccc(F)c2)c(=O)c2cc(F)c(N3CCN(C(=O)c4ccco4)CC3)cc21	·	i
C=C(C)C1CCC(C)=C1COC(=O)Nc1ccccc1 (configuration not stated)	-5.9	-5.9*
Cc1cccc(C(=O)Nc2ccc(C(=O)/C=C/c3ccncc3)cc2)c1	-6	-6*
COC(=O)C1=C(C(=O)OC)[C@@H]2N(C)c3ccc(OC)cc3[C@@]23C[C@@H](C(=O)OC)N(S(=O)(=O)c2ccc(OC)cc2)C3=N1	·	i
COc1ccc2c(-c3ccccc3)cc(SCC(=O)NC3CCS(=O)(=O)C3)nc2c1 (configuration not stated)	1.1	i
CCN(CC)C(=O)c1sc2nc(-c3cccs3)cc(-c3cccs3)c2c1N	·	i
SMILES	KCNQ2 enhance	KCNQ2 inh
Cc1ccc(OCC(=O)N(c2ccccn2)C2CCCCC2)c(C)c1	-6.4	-6.4*
N#Cc1c(-c2ccccc2)c(-c2ccccc2)n(Cc2ccco2)c1NC(=O)c1cccs1	-6.3	-6.3*
N#Cc1nc(COc2ccccc2)oc1N1CCN(Cc2ccccc2)CC1	-6.4	-6.4*
CC1(C)Cc2ccccc2-c2nc(-c3ccccc3)oc(=O)c21	-7.9	-7.9*
O=C(N1CCOCC1)N1c2ccccc2Sc2ccccc21	·	i
CC(=O)O[C@@H]1[C@@H](O)[C@@H](O)[C@H](Oc2c(-c3ccc(O)cc3)oc3c(CC=C(C)C)c(O)cc(O)c3c2=O)O[C@H]1C	-10	-10*
CN(Cc1nc2ccc(F)cc2[nH]1)Cc1c(C(=O)N(C)C)nc2ccc(Cl)cn12	0.44	i
CCOc1cccc(C(=O)Nc2cccc(C(=O)NCC(C)C)c2)c1	0.1	i
Cc1ccc(S(=O)(=O)NCc2csc(-c3cccs3)n2)cc1	·	i
CC(C)(C)c1ccc(NC(=O)COC(=O)C2(C)CC2(Cl)Cl)cc1 (configuration not stated)	·	i
CN(Cc1ccccc1)C(=O)c1cc2ccccc2o1	·	i
COCCn1cc(C(=O)N2CCC(C)CC2)c2c3ccccc3n(C)c2c1=O	-5.7	-5.7*
CC(C)CCN1CC(=O)N2Cc3[nH]c4ccccc4c3C[C@H]2C1=O	-7.2	-7.2*
Cc1nc(C(=O)Nc2ccc(Cl)cc2Cl)nn1-c1cc(OC(C)C)c(Cl)cc1Cl	·	i
CCOC(=O)CN1C(=O)C(C)(C)Oc2ccc(C(=O)Nc3ccccc3OC)cc21	-6.5	-6.5*
Cc1cccc(OCC(=O)Nc2cccc(-c3nnc(-c4ccccc4)o3)c2)c1C	0.59	i
CC1=CC(C)(C)NC(=S)N1c1ccc(C)c(C)c1	0.02	i
CCOC(=O)CCc1c(C)nc2cc(-c3ccccc3OC)[nH]n2c1=O	0.82	i
Cc1ccc(S(=O)(=O)N2CCC(C(=O)N[C@@H](Cc3ccccc3)C(=O)O)CC2)cc1	0.53	i
CCOC(=O)CSc1nnc(CNc2cccc(Cl)c2)n1-c1ccccc1	-6.4	-6.4*
COc1ccc(-c2nc3ccccc3[nH]2)cc1	·	i
COc1ccc(S(=O)(=O)N2CCCCCC2)cc1C(=O)N(C)Cc1ccc(C)cc1	·	i
COc1cc(-c2nnc(SC/C=C/c3ccccc3)n2N)cc(OC)c1OC	-5.9	-5.9*
Cc1cc(NC(=O)c2cn(C3CCCCC3)c(=O)c3c2c2ccccc2n3C)no1	-5.8	-5.8*
CC(=O)c1ccc(N2CCN(c3ncccn3)CC2)c([N+](=O)[O-])c1	2.1	i
SMILES	KCNQ2 enhance	KCNQ2 inh
CCCCNC(=S)Nc1ccc([N+](=O)[O-])cc1	12*	i
COc1ccc(CNC(=O)C2CC(C)=C(C)CC2C(=O)O)cc1OC (configuration not stated)	0.02	i
O=C(COC(=O)Cc1cccc(C(F)(F)F)c1)Nc1ccccc1	1.4	i
COc1ccccc1CN1CCSCC1	0.01	i
Cn1c2ccccc2c2c(C(=O)O)cn(C3CCCC3)c(=O)c21	·	i
c1ccc2c3c(c(CN4CCCCC4)cc2c1)COC3	0.31	i
Cc1nc2sc3c(c2c(=O)[nH]1)CCCCC3	·	i
Cc1ccc(NS(=O)(=O)c2ccc(-c3cnc(C4CC4)o3)cc2)c(C)c1	-5.7	-5.7*
COc1cccc2c1OC1(C)CC2NC(=O)N1c1cccc(C(=O)Nc2ccc3c(c2)OCCO3)c1 (configuration not stated)	-6.7	-6.7*
O=C(c1cccs1)N1CCN(c2nnc(-c3ccccc3)c3ccccc23)CC1	-5.9	-5.9*
O=C(OCCOc1ccccc1)c1n[nH]c2ccccc12	·	i
CC(C)(C)NC(=O)C(=O)NNC(=O)c1cccc(Br)c1	6.7*	i
CN1/C(=C\C=N\NC(=O)c2ccccc2Br)C(C)(C)c2ccccc21	·	i
CCn1cc(CCCC(=O)NCc2ccccc2OC)c2ccccc21	·	i
Cc1ccc(S(=O)(=O)Nc2c(O)ccc3ccccc23)cc1	2.4	i
Cc1cc2ccccc2c(=O)n1CC(=O)NCC(=O)N1CCCC(C)C1 (configuration not stated)	0.88	i
O=C(OC1CCN(c2ncc(C(F)(F)F)cc2Cl)CC1)c1ccccc1	·	i
O=C(O)CN1C(=O)NC2NC(=O)NC21 (configuration not stated)	0.17	i
S=C1NC[C@H](c2ccccc2)N1CCCCC1CCCCC1	0.4	i
COc1ccc(-c2cc(=O)oc3cc(OCC(=O)Nc4ccccn4)ccc23)cc1	0.03	i

Compound activity: PubChem, Johns Hopkins Ion Channel Center
